Screening data deposited in PubChem BioAssay by National Center for Advancing Translational Sciences (NCATS).
In the library only some 21% were active in any assay of this set; here they are far more common.
CHX counter = counter-screen for Shiga toxin inhibitors: cycloheximide protein synthesis inhibition; max response, %; hit rate 12% among 300,000; cell reporter, cycloheximide protein synthesis inhibition counterscreen; AID 2314; in the data active = max response mostly above about 13%, no sharp cut-off; inactive = mostly below about 14%; also: read at 38.3 µM for the half of the compounds with a filed dose; 0% is about no effect
Shiga inhibitor = blocks Shiga toxin action in Vero cells | hit rate 9.2% among 290,000 | AID 2315 | inhibition, % at 38.7 µM | Vero cells, Shiga toxin protein synthesis inhibition reporter; in the data active = inhibition mostly above about 28%, no sharp cut-off; inactive = mostly below about 43%; also: 0% is about no effect
Pf growth 48h = P. falciparum growth inhibition at 48 hours (one generation). P. falciparum luciferase growth in erythrocytes, 48 h. Potency, µM (top dose mostly 28.7 µM), for inactives: at the top dose activity change, negative = inhibition, most hits filed as inhibitors. hit rate 5.9% among 310,000. AID 504832; also: potency is read from the fitted curve at half-maximal effect; % is scaled to controls: 0 for no effect and ±100 for the full control effect
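A one-generation exposure of luciferase-tagged malaria parasites in RPMI 1640/Albumax erythrocyte culture, 37 C and 5% CO2. Inhibition is inferred from decreased luminescence after adding detection reagent.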
Pf growth 96h = P. falciparum growth inhibition at 96 hour, primary screen for plastid delayed-death inhibitors. Potency, µM (top dose mostly 28.7 µM), for inactives: top-dose activity change, negative = inhibition, actives largely listed as inhibitors. hit rate 6.9% among 320,000. P. falciparum luciferase reporter growth, 96 h; also: potency is read from the fitted curve at half-maximal effect; % is scaled to controls: 0 for no effect and ±100 for the full control effect
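Parasite growth measured via integrated firefly luciferase reporter in P. falciparum. Infected erythrocytes at 2% hematocrit, 0.05% parasitemia final were treated 96 hours at 37 C under 5% CO2, and luminescence was read.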
NS1 function inh = blocks influenza NS1 protein function; hit rate 0.4% among 270,000; AID 2326; Potency, µM (top dose mostly 46.1 µM), without a hit: at the top dose activity, positive = more growth; calls by dose curve; also: potency is read from the fitted curve at half-maximal effect; actives are rising curves; nearly all actives have a fitted effect of over 50% in size
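Recovery from NS1-induced slow growth read by OD600 in budding yeast switched to galactose assay medium (pH 6.0, -URA) at 1:100 dilution. Compound 23 nl per well; the matching strain lacking NS1 serves as control.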
Starred values were filed as active, the others as inactive; i = inactive; ? = inconclusive; . = no result shown; + = active, no number; [ ] = remark or other dose. Unless noted, calls follow the shape of the dose curve; as a rule, active = well fitted inhibition curve with a large enough effect; inconclusive = small, poorly fitted or top-dose-only effect, or another doubt; inactive = no such curve, though single readings can be large or run the other way.

SMILES	CHX counter	Shiga inhibitor	Pf growth 48h	Pf growth 96h	NS1 function inh
CN(C)c1ccc(NC(=S)NC(=O)/C=C/c2ccc(Cl)cc2)cc1	53*	105*	270%	266%	19%
O=S(=O)(Nc1cccc(-n2cnnn2)c1)c1cc(Cl)ccc1Cl	-2	-9	15%	33%	-3%
COc1ccccc1NC(=O)C/C(C)=N/NC(=O)c1ccccn1	33*	63*	24%	27%	-8%
O=C(NCCc1cn2ccccc2n1)C1CCCCC1	1	-7	20%	36%	-25%
CC(=O)Nc1ccc(S(=O)(=O)N2CCN(c3nnnn3-c3ccccc3)CC2)cc1	-1	4	-26%	69%	6%
O=C(Nc1nc(-c2ccccc2)cs1)C1COc2ccccc2O1 (configuration not stated)	8	60	7%	55%	-9%
Cc1ccnc(NC(=O)c2cnc(Cl)c(Cl)c2)c1	32*	116*	50%	24%	-12%
COC(=O)[C@H](CCCN=C(N)N)NC(=O)CCCc1c(-c2ccccc2)[nH]c2c(F)cc(F)cc12	-2	1	.	.	.
CC1=C(C(=O)NC2CCCC(C)C2C)C2(CCCCC2)OC1=O (configuration not stated)	11	3	?	24%	23%
CCCCc1ccc(-c2csc(/C(C#N)=C\c3ccc(C)o3)n2)cc1	2	-6	35%	121%	5%
CCN(CC)N=Nc1ccc(S(=O)(=O)Nc2c(C)n(C)n(-c3ccccc3)c2=O)cc1	-2	0	39%	-10%	10%
CC1Cc2ccccc2N1C(=O)CN1C(=O)NC2(CCCCC2)C1=O (configuration not stated)	.	.	-10%	-24%	.
O=C(O)c1cccc(S(=O)(=O)Nc2cccc(S(=O)(=O)N3CCCC3)c2)c1	.	.	4%	-10%	.
COc1ccc([C@H]2Cc3cccc(O)c3C(=O)O2)cc1O	.	.	73%	29%	.
O=C(NCCc1ccccc1)c1nc2nc(-c3cccs3)cc(C(F)(F)F)n2n1	41*	+	-25%	?	-2%
CCn1c2ccccc2c2cc(NC(=O)c3cccc(OC)c3)ccc21	20*	95*	?	-35%	-14%
O=C(CCNC(=O)c1ccc([N+](=O)[O-])cc1)NCCC1=CCCCC1	.	.	-5%	-12%	.
COC(=O)[C@@]1(Cc2ccc(F)cc2)[C@H]2c3cc(C(=O)N(C)C)n(CCc4ccccn4)c3C[C@H]2CN1C(=O)c1ccccc1	-3	-16	2.6µM*	3.3µM*	-23%
Cc1ccc(S(=O)(=O)NC(=O)Nc2ccc(C)cc2C)cc1	7	-14	27%	3%	11%
COc1ccc(/C=N/Nc2nonc2N)cc1	23*	67	35%	64%	-100%
COCc1cc(CN2CCN(CCc3ccccc3)C(CCO)C2)ccc1OC (configuration not stated)	-1	1	-20%	-26%	4%
COc1ccc(CCNC(=O)COC(=O)CCC(=O)c2ccc(F)cc2)cc1	1	-10	1%	11%	.
CCOC(=O)c1[nH]c(C)c(C(=O)OC)c1C	13*	28	92%	102%	-30%
CCC1CCCCN1C(=O)CCc1nnc(C2CCCCC2)o1 (configuration not stated)	47*	66*	-7%	?	-1%
O=C(c1ccc(N2CCN(C(=O)c3ccc(F)cc3F)CC2)cc1)c1cccc(F)c1	8	7	?	10µM*	-23%
SMILES	CHX counter	Shiga inhibitor	Pf growth 48h	Pf growth 96h	NS1 function inh
Cn1c(CN2CCN(c3cccc(Cl)c3)CC2)nc2ccccc21	-3	5	13µM*	?	-39%
Cc1cccc(CC(C)NC(=O)c2cc(COc3ccc(C)c(C)c3)on2)n1 (configuration not stated)	77*	98*	?	1%	-50%
COc1cc(C(CC(=O)Nc2cccc(C)n2)N2Cc3ccccc3C2=O)cc(OC)c1OC (configuration not stated)	-1	3	0%	9%	7%
CCN(CC(=O)Nc1c(C(=O)OC)[nH]c2ccc(C)cc12)c1ccc2c(c1)OCO2	-2	-14	13µM*	?	4%
O=C(C[n+]1cccc(O)c1)Nc1ccc(Br)cc1	-3	-5	0%	6%	16%
Cc1c(C(=O)NCCc2ccccc2)oc2ccc(S(=O)(=O)N3CCOCC3)cc12	15*	15	?	-3%	-48%
Cc1cccc(NC(=S)/N=C(\N)Nc2nc(C)c3ccc(C)cc3n2)c1	-1	-11	13µM*	?	24%
CN1N=C2c3ccccc3CCCC2C1c1ccc(F)cc1 (configuration not stated)	39*	76*	-29%	25%	-9%
O=C(NC1CC1)C1CCN(S(=O)(=O)c2ccc(Cl)cc2)CC1	-5	-18	1.7µM*	7%	6%
N#CC(C#N)=NNc1ccc(-n2ccc(C(F)(F)F)n2)cc1	16*	42	?	?	-60%
Cc1cc(C)c(C)c(OCC(=O)O/N=C(\N)c2cccnc2)c1	6	0	21%	?	6%
O=C(CN1C(=O)C2C3CCC(C3)C2C1=O)NCc1ccco1 (configuration not stated)	11	43*	31%	22%	2%
CCN1CCc2c(sc(NC(=O)c3ccc(S(=O)(=O)N(CC)c4ccccc4)cc3)c2C(N)=O)C1	7	18	?	13µM*	13%
Cc1c2ccccc2nc2c(F)c(NC(C)C)c(F)c(F)c12	45*	55*	-27%	3%	8%
COc1ccc(C(=O)N/N=C2\CCc3ccccc32)cc1OC	30*	34	-10%	-13%	3%
COc1ccc(-c2noc(CN(C(=O)C(C)(C)C)C(C)C)n2)cc1	8	55	0%	30%	-16%
CC1CCN(S(=O)(=O)c2cn(CC(=O)N3CCN(c4cccc(C(F)(F)F)c4)CC3)cn2)CC1	-8	-4	-1%	16%	7%
COC(=O)c1ccccc1NC(=O)NCc1ccco1	-2	-9	17%	.	-2%
CCS(=O)(=O)N1Cc2ccccc2CC1C(=O)Nc1nnc(SCc2ccc(C#N)cc2)s1 (configuration not stated)	-2	5	-16%	-9%	?
C/C(=N\NC(=O)COc1ccc(C(C)(C)C)cc1)c1ccc(N2CCOCC2)cc1	24*	-30	2%	?	4%
O=C(C1=C[C@H](c2ccc(Br)cc2)C[C@H](OCCCCO)O1)N1CCOCC1	12*	31	-2%	0%	-2%
COC(=O)c1sc(NC(=O)/C=C/c2ccccc2Cl)nc1C	13	43	32%	?	.
CC(C)c1nnc(NC(=O)C2CCCCC2)s1	13*	20*	41%	61%	?
CCOc1ccc(-c2nc(-c3ccncc3)no2)cc1OCC	17*	40*	22%	.	-1%
COCCNC(=O)C(c1ccc(Cl)cc1)N(CCOC)C(=O)CCC(=O)Nc1ccccn1 (configuration not stated)	-4	-5	29%	5%	2%
COc1ccc(-n2nc(C(C)=O)c(=O)[nH]c2=O)cc1	1	15	42%	33%[1.15 µM]	11%
O=C(O)CN1CCN(Cc2ccc(F)cc2)C1=O	-5	-10	-5%	42%	0%
O=C(Nc1ccon1)c1cc(-c2ccccc2)nc2ccccc12	-3	16	7.4µM*	.	-61%
